# Compound: S=c1[nH]cnc2nc[nH]c12 [Mercaptopurine (6-MP)]
# Test: fraction of microhomology deletions among edited reads; higher = more MH deletions
# Conditions: mESC; 2uM; 72 h treatment, harvest day 5
row,Target,fraction of microhomology deletions among edited reads
1,"31.0 (DMSO control at this site: 1-bp insertion 0.315, MH deletion 0.329, edited 0.026) ACCTCCACAGGCTGGGTGGCCCGGAGGCTGGGCGGCCCGGAGGCTGGGCTGGGCGAGTATC",0.459
2,"29.0 (DMSO control at this site: 1-bp insertion 0.084, MH deletion 0.745, edited 0.133) TTGATGAACTTCCTCTTCTTCTCATGTCTCCGGTCTCCGGTAGGCCACGTGCATGGCCACT",0.669
3,"17.0 (DMSO control at this site: 1-bp insertion 0.112, MH deletion 0.348, edited 0.058) CCATAGCGCGATAAATATGACGGCTCATCCTGTATGACGGCTCATCCTGTATCAACTGTCC",0.422
4,"45.0 (DMSO control at this site: 1-bp insertion 0.017, MH deletion 0.666, edited 0.101) TTACACAGCATGAACTGCTAGGTGATGATGTCAGATTCGGTTTTACTAACTTCTCCAAAAA",0.614
5,"30.0 (DMSO control at this site: 1-bp insertion 0.074, MH deletion 0.67, edited 0.142) GAGCTGGCATGAGTATTTGTGCCACATGGCTCCCACATGGCTCCACATGCAAGTTTGAAAC",0.6
6,"44.0 (DMSO control at this site: 1-bp insertion 0.181, MH deletion 0.512, edited 0.123) ACACATACCTTCTTCGAGGCAGCCAGCATGATGAGACAGGTCTCCCACAAACACATCGTGT",0.499

# From the supplement of paper PMC8387472
